Assay results from ChEMBL document CHEMBL3988442, “University of Dundee, Small-Polar-MMV Screening Library” (2021).
For some of these results: Measured potencies and affinities stand elsewhere.

Experiments:
Set-up in all cases: scale not given: direction of the effect not stated beside the values
[1] = target: Protein translocase subunit SecA (Escherichia coli (strain K12)) (UniProt P10408); assay: Assay to Identify E. coli SecA ATPase Inhibitors; format: functional; conditions: 30 µM
[2] = target: T1, Ubiquitin-activating enzyme e1, putative (Leishmania donovani (strain BPK282A1)) (UniProt E9BSI1); assay: Leishmania donovani Ubiquitin Activating Enzyme (LdE1); format: functional; conditions: 30 µM
T1 sequence (whole entry): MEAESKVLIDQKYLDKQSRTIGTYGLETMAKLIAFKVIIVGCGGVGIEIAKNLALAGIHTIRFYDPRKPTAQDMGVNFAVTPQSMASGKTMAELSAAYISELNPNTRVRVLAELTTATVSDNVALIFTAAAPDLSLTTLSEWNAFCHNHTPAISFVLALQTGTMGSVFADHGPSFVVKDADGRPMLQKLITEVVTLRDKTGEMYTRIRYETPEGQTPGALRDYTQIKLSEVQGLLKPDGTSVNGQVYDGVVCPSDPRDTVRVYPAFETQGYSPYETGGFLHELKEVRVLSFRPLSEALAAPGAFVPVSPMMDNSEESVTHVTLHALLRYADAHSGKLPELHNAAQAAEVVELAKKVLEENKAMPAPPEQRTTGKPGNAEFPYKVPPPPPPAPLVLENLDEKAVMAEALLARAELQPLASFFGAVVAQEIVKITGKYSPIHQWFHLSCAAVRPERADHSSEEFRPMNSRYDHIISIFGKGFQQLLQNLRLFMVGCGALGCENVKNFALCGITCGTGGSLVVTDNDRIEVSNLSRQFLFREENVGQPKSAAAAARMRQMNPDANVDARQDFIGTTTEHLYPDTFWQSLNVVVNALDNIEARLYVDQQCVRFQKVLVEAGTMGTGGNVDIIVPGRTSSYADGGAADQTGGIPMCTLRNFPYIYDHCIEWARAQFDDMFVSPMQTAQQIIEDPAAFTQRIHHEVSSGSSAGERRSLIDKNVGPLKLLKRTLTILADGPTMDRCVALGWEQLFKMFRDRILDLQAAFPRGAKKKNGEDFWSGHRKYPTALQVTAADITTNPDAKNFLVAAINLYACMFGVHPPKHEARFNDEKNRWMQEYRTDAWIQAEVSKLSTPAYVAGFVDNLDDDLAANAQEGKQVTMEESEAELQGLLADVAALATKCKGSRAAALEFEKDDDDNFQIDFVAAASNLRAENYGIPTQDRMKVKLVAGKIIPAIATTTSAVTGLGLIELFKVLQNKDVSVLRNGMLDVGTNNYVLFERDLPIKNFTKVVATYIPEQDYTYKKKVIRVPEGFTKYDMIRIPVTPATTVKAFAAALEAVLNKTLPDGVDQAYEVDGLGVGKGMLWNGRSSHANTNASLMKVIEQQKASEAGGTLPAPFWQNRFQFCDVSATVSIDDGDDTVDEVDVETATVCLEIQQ

[3] = target: AMP-activated protein kinase, AMPK (Homo sapiens) (UniProt P54646+O43741+P54619+Q9UGJ0+Q9Y478+Q13131+Q9UGI9); assay: AMP-dependent Kinase enzyme assay. An in vitro enzyme assay that detects ADP turnover that is directly proportional to AMPK activity. This uses naive AMPK that is activated during the assay with MK-8722; format: functional; conditions: 30 µM
[4] = target: Sialic acid-binding Ig-like lectin 9 (Homo sapiens) (UniProt Q9Y336); assay: Hs-Siglec9 ALPHAscreen SOP 20170721; conditions: 10 µM
Sequence of Sialic acid-binding Ig-like lectin 9 (Homo sapiens) (Q9Y336 whole entry): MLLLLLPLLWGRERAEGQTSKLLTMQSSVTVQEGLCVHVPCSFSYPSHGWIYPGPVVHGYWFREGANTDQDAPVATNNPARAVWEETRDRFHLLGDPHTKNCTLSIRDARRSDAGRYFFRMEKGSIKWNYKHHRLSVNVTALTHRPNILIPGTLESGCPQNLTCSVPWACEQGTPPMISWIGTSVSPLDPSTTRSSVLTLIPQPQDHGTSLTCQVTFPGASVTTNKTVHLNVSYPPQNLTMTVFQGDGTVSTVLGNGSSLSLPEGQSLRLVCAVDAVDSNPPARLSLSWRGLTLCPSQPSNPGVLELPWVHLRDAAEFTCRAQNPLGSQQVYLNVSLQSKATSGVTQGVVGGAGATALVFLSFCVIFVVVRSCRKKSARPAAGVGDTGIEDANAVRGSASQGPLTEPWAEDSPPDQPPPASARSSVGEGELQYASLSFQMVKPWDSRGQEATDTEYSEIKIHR

Trypanosoma cruzi = assay: Trypanosoma cruzi phosphomannomutase and mannose-1-phosphate guanylyltransferase assay; format: functional; conditions: 10 µM
[5] = target: T2, Arginase-2, mitochondrial (Homo sapiens) (UniProt P78540); assay: in vitro enzyme assay to detect the production of urea directly proportional to the activity of Arginase II; format: functional; conditions: 33.3 µM; further: in the data most compounds retested in dose-response had high values
T2 sequence (whole entry): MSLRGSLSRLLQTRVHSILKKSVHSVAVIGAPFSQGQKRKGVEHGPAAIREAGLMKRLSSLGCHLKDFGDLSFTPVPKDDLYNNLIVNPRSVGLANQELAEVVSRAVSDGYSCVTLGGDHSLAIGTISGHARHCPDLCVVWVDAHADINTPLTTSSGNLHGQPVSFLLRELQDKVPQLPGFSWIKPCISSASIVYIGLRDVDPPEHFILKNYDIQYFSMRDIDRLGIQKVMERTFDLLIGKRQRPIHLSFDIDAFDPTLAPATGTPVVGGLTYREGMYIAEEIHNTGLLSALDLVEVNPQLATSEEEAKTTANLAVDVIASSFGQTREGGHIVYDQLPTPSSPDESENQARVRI

[6] = target: T3, Proteasome subunit beta (Trypanosoma cruzi) (UniProt O96673); assay: Trypanosoma cruzi proteasome chymotrypsin-like activity (TcProtChymo) assay.; further: in the data most compounds retested in dose-response had high values; format: functional; conditions: 9.37 µM
T3 sequence (whole entry): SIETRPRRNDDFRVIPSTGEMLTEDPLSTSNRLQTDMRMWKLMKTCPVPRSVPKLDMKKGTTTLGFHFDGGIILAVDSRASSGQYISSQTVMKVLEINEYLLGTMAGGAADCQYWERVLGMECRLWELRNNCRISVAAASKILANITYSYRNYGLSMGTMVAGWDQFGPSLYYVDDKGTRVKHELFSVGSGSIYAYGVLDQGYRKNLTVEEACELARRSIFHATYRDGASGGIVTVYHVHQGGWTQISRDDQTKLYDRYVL

Homo sapiens = organism: Homo sapiens; assay: To identify inhibition of the IFN signalling (Jak-Stat) pathway via expression of an eGFP reporter gene under the control of an IFN-stimulated response element (ISRE) containing MxA promoter.; format: functional; conditions: 30 µM
[7] = target: T4, Tyrosyl-tRNA synthetase, putative (Trypanosoma cruzi (strain CL Brener)) (UniProt Q4DSP6); assay: Trypanosoma cruzi tyrosyl tRNA synthetase (TcYRS) _High Tyrosine SOP; format: functional; conditions: 30 µM; further: in the data most compounds retested in dose-response had high values
T4 sequence (whole entry): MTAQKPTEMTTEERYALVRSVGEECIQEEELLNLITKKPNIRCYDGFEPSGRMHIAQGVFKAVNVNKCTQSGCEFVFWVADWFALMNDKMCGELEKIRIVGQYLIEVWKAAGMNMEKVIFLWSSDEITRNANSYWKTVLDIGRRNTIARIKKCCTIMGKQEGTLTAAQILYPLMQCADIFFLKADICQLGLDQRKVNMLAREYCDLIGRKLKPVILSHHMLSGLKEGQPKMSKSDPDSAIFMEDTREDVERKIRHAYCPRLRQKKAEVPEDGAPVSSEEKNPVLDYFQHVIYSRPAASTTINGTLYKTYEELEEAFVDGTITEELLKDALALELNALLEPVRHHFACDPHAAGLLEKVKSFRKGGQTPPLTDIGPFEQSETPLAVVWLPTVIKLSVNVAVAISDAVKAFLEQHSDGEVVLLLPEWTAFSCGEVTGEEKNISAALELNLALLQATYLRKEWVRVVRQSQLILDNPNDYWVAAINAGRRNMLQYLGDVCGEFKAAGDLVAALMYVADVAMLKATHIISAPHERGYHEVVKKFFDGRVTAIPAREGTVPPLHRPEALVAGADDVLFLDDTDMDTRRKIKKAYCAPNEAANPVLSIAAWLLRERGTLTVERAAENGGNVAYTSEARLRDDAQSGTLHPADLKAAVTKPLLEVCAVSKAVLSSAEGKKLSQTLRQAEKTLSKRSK

[8] = target: T4, Tyrosyl-tRNA synthetase, putative (Trypanosoma cruzi (strain CL Brener)); assay: Trypanosoma cruzi tyrosyl tRNA synthetase (TcYRS) SOP; format: functional; conditions: 30 µM
[9] = target: Chromo domain-containing protein 1 (Saccharomyces cerevisiae (strain ATCC 204508 / S288c) (Baker's yeast)) (UniProt P32657); assay: ScCHD-1 Enzyme Inhibition Assay; format: functional; conditions: 30 µM; further: in the data most compounds retested in dose-response had high values
Sequence of Chromo domain-containing protein 1 (Saccharomyces cerevisiae (strain ATCC 204508 / S288c) (Baker's yeast)) (P32657 whole entry, the tested form may be a part): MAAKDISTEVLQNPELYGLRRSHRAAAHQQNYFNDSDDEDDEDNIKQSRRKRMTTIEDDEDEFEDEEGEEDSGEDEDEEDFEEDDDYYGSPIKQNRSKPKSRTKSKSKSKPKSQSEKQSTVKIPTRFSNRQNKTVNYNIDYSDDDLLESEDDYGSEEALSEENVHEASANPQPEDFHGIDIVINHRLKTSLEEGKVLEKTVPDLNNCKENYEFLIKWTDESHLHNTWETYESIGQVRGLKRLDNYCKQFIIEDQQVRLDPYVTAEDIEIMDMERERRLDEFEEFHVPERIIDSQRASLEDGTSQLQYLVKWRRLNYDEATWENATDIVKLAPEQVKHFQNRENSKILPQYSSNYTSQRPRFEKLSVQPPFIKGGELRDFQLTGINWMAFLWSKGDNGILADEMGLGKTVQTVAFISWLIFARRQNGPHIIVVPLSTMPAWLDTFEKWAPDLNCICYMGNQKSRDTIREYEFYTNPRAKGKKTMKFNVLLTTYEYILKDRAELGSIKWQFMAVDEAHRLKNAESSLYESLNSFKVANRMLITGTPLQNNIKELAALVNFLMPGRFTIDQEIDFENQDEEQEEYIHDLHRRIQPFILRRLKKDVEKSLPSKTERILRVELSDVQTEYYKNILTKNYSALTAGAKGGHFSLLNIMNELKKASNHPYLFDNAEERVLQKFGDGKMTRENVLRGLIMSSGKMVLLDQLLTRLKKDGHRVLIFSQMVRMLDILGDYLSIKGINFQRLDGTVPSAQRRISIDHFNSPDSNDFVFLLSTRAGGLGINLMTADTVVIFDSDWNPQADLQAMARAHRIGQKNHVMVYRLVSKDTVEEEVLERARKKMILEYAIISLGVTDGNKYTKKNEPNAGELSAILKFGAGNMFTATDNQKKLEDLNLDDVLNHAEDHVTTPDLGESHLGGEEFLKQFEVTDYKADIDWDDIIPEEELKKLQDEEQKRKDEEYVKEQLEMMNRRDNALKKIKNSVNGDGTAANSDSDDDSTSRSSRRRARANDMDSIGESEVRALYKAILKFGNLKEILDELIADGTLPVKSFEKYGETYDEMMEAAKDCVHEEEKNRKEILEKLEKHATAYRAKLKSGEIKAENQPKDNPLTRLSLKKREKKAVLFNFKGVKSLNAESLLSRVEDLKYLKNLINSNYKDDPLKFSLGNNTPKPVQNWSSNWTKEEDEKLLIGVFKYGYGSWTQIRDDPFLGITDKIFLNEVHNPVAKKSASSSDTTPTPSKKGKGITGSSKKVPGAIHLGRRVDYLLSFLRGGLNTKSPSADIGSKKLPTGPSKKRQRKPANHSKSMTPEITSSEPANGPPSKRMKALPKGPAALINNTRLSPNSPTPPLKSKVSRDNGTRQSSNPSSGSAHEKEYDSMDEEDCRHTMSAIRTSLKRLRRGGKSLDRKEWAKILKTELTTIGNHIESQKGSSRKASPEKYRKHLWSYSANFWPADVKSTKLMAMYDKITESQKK

Sequence of Protein translocase subunit SecA (Escherichia coli (strain K12)) (P10408 whole entry): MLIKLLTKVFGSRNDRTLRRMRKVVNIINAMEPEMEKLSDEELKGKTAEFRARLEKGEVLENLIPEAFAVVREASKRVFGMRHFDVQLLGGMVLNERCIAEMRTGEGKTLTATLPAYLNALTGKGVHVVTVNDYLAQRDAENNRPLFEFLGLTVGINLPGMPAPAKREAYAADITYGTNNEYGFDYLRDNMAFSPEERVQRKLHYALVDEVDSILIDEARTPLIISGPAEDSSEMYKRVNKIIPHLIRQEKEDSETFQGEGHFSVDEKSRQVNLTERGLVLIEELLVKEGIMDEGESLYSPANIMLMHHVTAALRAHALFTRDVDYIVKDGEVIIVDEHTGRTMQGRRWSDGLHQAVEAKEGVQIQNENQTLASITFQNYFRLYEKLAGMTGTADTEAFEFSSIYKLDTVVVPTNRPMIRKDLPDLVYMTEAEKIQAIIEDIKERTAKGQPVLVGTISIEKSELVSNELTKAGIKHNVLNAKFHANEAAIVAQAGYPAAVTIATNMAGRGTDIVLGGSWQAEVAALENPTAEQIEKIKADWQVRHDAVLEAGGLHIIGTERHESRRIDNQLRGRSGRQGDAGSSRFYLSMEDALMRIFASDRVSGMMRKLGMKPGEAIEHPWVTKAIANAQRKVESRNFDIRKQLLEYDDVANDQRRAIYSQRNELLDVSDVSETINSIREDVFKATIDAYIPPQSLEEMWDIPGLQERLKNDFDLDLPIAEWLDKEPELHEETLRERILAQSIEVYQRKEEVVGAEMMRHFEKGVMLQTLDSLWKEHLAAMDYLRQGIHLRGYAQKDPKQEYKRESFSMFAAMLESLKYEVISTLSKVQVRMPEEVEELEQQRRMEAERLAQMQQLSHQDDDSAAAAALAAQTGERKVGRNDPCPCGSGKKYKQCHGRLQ

SMILES | Percent Effect [1] | Percent Effect [2] | Percent Effect [3] | Percent Effect [4] | Percent Effect (Trypanosoma cruzi) | Percent Effect [5] | Percent Effect [6] | Percent Effect (Homo sapiens) | Percent Effect [7] | Percent Effect [8] | Percent Effect [9]
CCN(CC)Cc1cn2c(n1)CN(C(=O)c1cc(C)on1)CC2 | -2.81% | 16.2% | 5.86% | -5.08% | -4.01% | 9.24% | 23.2% | -1.45% | 2.16% | 10.3% | -0.746%
Cc1nc(CC(=O)N2CCC[C@H]2c2nc(C(C)C)no2)cs1 | -6.79% | -1.39% | 0.72% | -1.32% | 1.26% | 3.09% | 7.19% | -13.6% | 3.16% | 5.13% | -0.504%
CCc1noc(C)c1C(=O)N(C)Cc1ncc(C)c(OC)c1C | -5.87% | 10.4% | 5.05% | -5.08% | 6.76% | 2.32% | 7.36% | 7.84% | 8.57% | 18.8% | -14.6%
CCCc1cc(NC2CCc3ncnn3C2)n2ncnc2n1 (configuration not stated) | -4.43% | 5.48% | 7.3% | -5.57% | -2.74% | -0.455% | 10.1% | 17.2% | 2.15% | 7.5% | -3.04%
CCOCC1CN(S(C)(=O)=O)Cc2cnn(C)c21 (configuration not stated) | -0.898% | 16% | -7.73% | 10.1% | 5.79% | -43.9% | 10.8% | -2.61% | 4.17% | 12.5% | -7.93%
CCc1nc(C)c(C(=O)NCCNc2ncccn2)s1 | -4.61% | 15.8% | -1.87% | -4.05% | -2.52% | 0% | 2.28% | -2.51% | 9.36% | 16.1% | -3.7%
O=C(c1ccc(N2CCCC2)nn1)N1CCCC(n2cccn2)C1 (configuration not stated) | -6.6% | 10.5% | -3% | -5.01% | -6.44% | 5.4% | 5.33% | -4.4% | 4.43% | 3.7% | 1.12%
Cc1ccc(N2CCCN(C(=O)CC3CCCO3)CC2)nn1 (configuration not stated) | -2.51% | 21.6% | -11.8% | 5.27% | 3.87% | -8.82% | 14.8% | 7.13% | -1.48% | 18.5% | -9.23%
Cc1ccc(C(=O)N2CCO[C@H]3[C@@H](OCc4ccccn4)CC[C@@H]32)o1 | -2.21% | 10.4% | -8.74% | 3.45% | -4.44% | 11% | 12.7% | 11.5% | -1.06% | -8.97% | -6.69%
O=C(Nc1ccccn1)C1=NN(c2ccccc2)C(=O)CN1 | 0.648% | 25.3% | -3.03% | -13.4% | 1.6% | -5.32% | 11.9% | 9.82% | 6.4% | 24.1% | -12.2%
O=C(NCCCNC(=O)c1cccc(O)c1)NCc1ccccc1F | -2.42% | 15.8% | 0.229% | 0.609% | 2.63% | -5.92% | 14.9% | 1.72% | 3.19% | 15.6% | -3.65%
Cc1ccc(N2CCCC(NCc3ccsc3)C2)nn1 (configuration not stated) | 1.41% | 13.5% | -7.55% | 2.96% | -6.7% | 1.6% | 8.29% | 11% | 4.43% | 16.1% | -7.21%
Cn1cc(N2CCC3(CCN(Cc4nccs4)C3)C2=O)cn1 (configuration not stated) | -2.64% | 2.7% | 4.13% | -6.07% | -4.2% | 0.319% | 16.4% | -1.48% | 4.32% | 10.3% | -0.716%
Cc1ccc(C(=O)NS(=O)(=O)c2ccccc2C)c(=O)[nH]1 | -3.76% | 8.11% | -4.75% | 9.94% | -5.85% | -6.84% | 4.85% | 15.8% | 7.92% | 6.1% | 1.56%
Cc1cc(CN2CCN(C(=O)NC(C)c3cccnc3)CC2)on1 (configuration not stated) | -2.66% | 13.2% | -2.63% | 3.25% | 8.08% | 1.92% | 10.7% | 2.49% | -0.49% | 19.5% | -6.79%
CC(CN1CCOCC1)NC(=O)N(C)Cc1ccc(Cl)s1 (configuration not stated) | 0.481% | 10.5% | 2.51% | -1.81% | -6.91% | 0% | 13.3% | 3.75% | 6.38% | 13% | -2.62%
COCC(=O)N1CC[C@@H]2O[C@H](COCc3ccncc3)CC[C@@H]21 | -3.69% | 18.9% | 10.4% | -8.21% | -4.2% | 9.24% | 16.6% | -0.209% | 1.08% | 17.9% | -0.872%
